Measured values: PubChem BioAssay AID1159580 (chemical genetic matrix, 2015)
The whole screen tested about 5,500 compounds, of which about 2,000 (36%) were called active. About 18% were inconclusive and are not listed. No stated cut-off is given here; in the data, active means normalized growth mostly below about 0.91 (no sharp cut-off); inconclusive means no clear call, values can overlap the other calls; inactive means mostly above about 0.92. Some of the results follow.

Assay: chemical genetic growth profiling, strain panel (AID 1159580);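 further: tested at 20 µM; growth read once vehicle control cultures reached saturation at 30 °C; 1 = growth at the plate median or of vehicle wells; lower values mean less growth of the strain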
Details: S. cerevisiae deletion strains, growth OD
[1] = locus YHR030C, strain SLT2, hits give low values
[2] = locus YHR079C, strain IRE1, hits give low values
[3] = locus YJL095W, strain BCK1, hits give low values
[4] = locus YJR066W, strain TOR1, hits give low values
[5] = locus YLR113W, strain HOG1, hits give low values
[6] = locus YNL183C, strain NPR1, hits give low values
[7] = locus YOR231W, strain MKK1, hits give low values
[8] = locus YPL256C, strain CLN2, hits give low values

Measured: normalized growth

Cc1[nH]c(C)c(Cl)c(=O)c1Cl
inactive: locus YAL021C, strain ccr4, hits give low values 1.01 | locus YAL026C, strain drs2, hits give low values 1.01 | locus YAL030W, strain snc1, hits give low values 0.998 | locus YBL061C, strain skt5, hits give low values 1 | locus YBR009C, strain hhf1, hits give low values 1.03 | locus YBR023C, strain chs3, hits give low values 1 | locus YBR171W, strain sec66, hits give low values 1 | locus YBR231C, strain swc5, hits give low values 0.996 | locus YBR279W, strain paf1, hits give low values 0.999 | locus YCL011C, strain gbp2, hits give low values 1.01 | locus YCL016C, strain dcc1, hits give low values 0.997 | locus YCL061C, strain MRC1, hits give low values 0.998 | locus YCL069W, strain vba3, hits give low values 0.997 | locus YCR088W, strain abp1, hits give low values 1 | locus YDL005C, strain med2, hits give low values 1.01 | locus YDL040C, strain nat1, hits give low values 1 | locus YDR001C, strain nth1, hits give low values 0.994 | locus YDR069C, strain doa4, hits give low values 1.02 | locus YDR137W, strain rgp1, hits give low values 1.01 | locus YDR159W, strain sac3, hits give low values 0.981 | locus YDR195W, strain ref2 0.962 | locus YDR297W, strain sur2, hits give low values 1.01 | locus YDR334W, strain swr1, hits give low values 1 | locus YDR335W, strain msn5, hits give low values 1 | locus YDR392W, strain spt3, hits give low values 1.03 | locus YEL003W, strain gim4, hits give low values 1.01 | locus YEL037C, strain rad23, hits give low values 0.999 | locus YEL061C, strain CIN8 (second series), hits give low values 1.01 | locus YER015W, strain faa2, hits give low values 0.999 | locus YER016W, strain bim1, hits give low values 0.995 | locus YER111C, strain swi4, hits give low values 0.999 | locus YER155C, strain BEM2 (second series), hits give low values 1.01 | locus YFR010W, strain ubp6, hits give low values 1.01 | locus YGL167C, strain pmr1, hits give low values 0.999 | locus YGL173C, strain kem1, hits give low values 1 | locus YGL227W, strain vid30, hits give low values 0.996 | locus YGL240W, strain doc1, hits give low values 0.998 | locus YGL253W, strain hxk2, hits give low values 1.01 | locus YHR013C, strain ard1, hits give low values 0.979 | locus YHR027C, strain rpn1, hits give low values 0.992 | [1] 1.04 | [2] 1.03 | locus YHR142W, strain chs7, hits give low values 1.01 | locus YJL092W, strain hpr5, hits give low values 0.996 | locus YJL095W, strain BCK1 (second series), hits give low values 0.998 | [3] 0.983 | locus YJL115W, strain asf1, hits give low values 1.01 | locus YJL129C, strain trk1, hits give low values 0.992 | locus YJL154C, strain vps35, hits give low values 0.999 | locus YJL164C, strain tpk1, hits give low values 1.01 | locus YJL166W, strain qcr8, hits give low values 1.01 | [4] 0.986 | locus YKL160W, strain elf1, hits give low values 1 | locus YKR026C, strain gcn3, hits give low values 1 | locus YKR091W, strain srl3, hits give low values 1 | locus YLL001W, strain dnm1, hits give low values 1 | locus YLL026W, hits give low values 1 | locus YLL041C, strain sdh2, hits give low values 1 | locus YLR027C, strain aat2, hits give low values 1.01 | [5] 0.98 | locus YLR221C, strain rsa3, hits give low values 0.997 | locus YLR258W, strain gsy2, hits give low values 0.995 | locus YLR262C, strain YPT6 (second series), hits give low values 1.03 | locus YLR320W, strain mms22, hits give low values 1 | locus YLR342W, strain FKS1, hits give low values 1 | locus YLR357W, strain rsc2, hits give low values 1 | locus YLR370C, strain arc18, hits give low values 0.998 | locus YLR384C, strain iki3, hits give low values 0.995 | locus YML120C, strain ndi1, hits give low values 1.01 | locus YMR058W, strain fet3, hits give low values 1.01 | locus YMR125W, strain sto1, hits give low values 0.994 | locus YMR129W, hits give low values 0.993 | locus YMR205C, strain PFK2, hits give low values 0.988 | locus YMR231W, strain pep5, hits give low values 0.991 | locus YNL071W, strain lat1, hits give low values 1 | [6] 0.972 | locus YNL209W, strain ssb2, hits give low values 1.01 | locus YNL248C, strain rpa49, hits give low values 1.01 | locus YNL322C, strain KRE1 (second series), hits give low values 0.999 | locus YNR049C, strain mso1, hits give low values 1 | locus YOR001W, strain rrp6, hits give low values 1.01 | locus YOR070C, strain gyp1, hits give low values 1.01 | locus YOR080W, strain dia2, hits give low values 0.991 | locus YOR083W, strain WHI5, hits give low values 1.01 | locus YOR106W, strain vam3, hits give low values 1.02 | [7] 0.999 | locus YOR265W, strain rbl2, hits give low values 1.01 | locus YOR270C, strain vph1, hits give low values 1 | locus YOR290C, strain snf2, hits give low values 0.999 | locus YPL051W, strain arl3, hits give low values 1.01 | locus YPL078C, strain atp4, hits give low values 1 | locus YPL106C, strain sse1, hits give low values 1 | locus YPL240C, strain hsp82, hits give low values 0.991 | [8] 1.02

CC(=O)CSc1nnc(-c2ccc(C(C)(C)C)cc2)n1-c1ccc(Cl)cc1
active: [1] 0.797
inactive: locus YAR019C, strain CDC15, hits give low values 0.982 | locus YBL105C, strain PKC1, hits give low values 0.974 | locus YBR135W, strain CKS1, hits give low values 0.973 | locus YBR136W, strain MEC1, hits give low values 0.987 | locus YBR160W, strain CDC28, hits give low values 0.976 | locus YDL017W, strain CDC7, hits give low values 0.983 | locus YDL028C, strain MPS1, hits give low values 0.976 | locus YDL101C, strain DUN1, hits give low values 0.974 | locus YDL108W, strain KIN28, hits give low values 0.982 | locus YDL132W, strain cdc53, hits give low values 0.972 | locus YDL214C, strain PRR2, hits give low values 0.959 | locus YDR052C, strain DBF4, hits give low values 0.986 | locus YDR054C, strain cdc34, hits give low values 0.971 | locus YDR226W, strain ADK1, hits give low values 0.973 | locus YDR477W, strain SNF1, hits give low values 0.958 | locus YER123W, strain YCK3, hits give low values 0.953 | locus YER133W, strain GLC7, hits give low values 0.969 | locus YFL009W, strain cdc4, hits give low values 0.977 | locus YFL029C, strain CAK1, hits give low values 0.987 | locus YFR003C, strain YPI1, hits give low values 0.984 | locus YFR019W, strain FAB1, hits give low values 1 | locus YFR028C, strain CDC14, hits give low values 0.977 | locus YGR040W, strain KSS1, hits give low values 0.965 | locus YGR052W, strain FMP48, hits give low values 1.02 | locus YGR092W, strain DBF2, hits give low values 0.987 | [2] 0.99 | locus YHR082C, strain KSP1, hits give low values 1.04 | locus YHR205W, strain SCH9, hits give low values 0.976 | locus YIL147C, strain SLN1, hits give low values 0.983 | [3] 0.926 | locus YJL128C, strain PBS2, hits give low values 0.927 | locus YJL157C, strain FAR1, hits give low values 0.986 | locus YJR016C, strain ILV3, hits give low values 0.982 | locus YJR066W, strain TOR1 (second series), hits give low values 0.984 | [4] 0.972 | locus YKL048C, strain ELM1, hits give low values 0.969 | locus YKL067W, strain YNK1, hits give low values 0.947 | locus YKL101W, strain HSL1, hits give low values 0.973 | locus YKL193C, strain SDS22, hits give low values 0.981 | locus YKL203C, strain TOR2, hits give low values 1.05 | [5] 0.914 | locus YLR133W, strain CKI1, hits give low values 0.99 | locus YLR403W, strain SFP1, hits give low values 0.984 | locus YML070W, strain DAK1, hits give low values 0.97 | locus YMR001C, strain CDC5, hits give low values 0.985 | locus YMR205C, strain PFK2 (second series), hits give low values 0.97 | locus YMR277W, strain FCP1, hits give low values 0.978 | locus YNL006W, strain LST8, hits give low values 0.98 | locus YNL020C, strain ARK1, hits give low values 0.999 | locus YNL161W, strain CBK1, hits give low values 0.984 | [6] 1.01 | locus YNL207W, strain RIO2, hits give low values 0.988 | locus YNL222W, strain SSU72, hits give low values 0.97 | locus YNL307C, strain MCK1 (second series), hits give low values 0.996 | locus YOL078W, strain AVO1, hits give low values 0.984 | locus YOL136C, strain PFK27, hits give low values 0.983 | locus YOR061W, strain CKA2, hits give low values 0.976 | locus YOR119C, strain RIO1, hits give low values 0.98 | [7] 0.97 | locus YOR329C, strain SCD5, hits give low values 0.977 | locus YPL031C, strain PHO85, hits give low values 0.953 | locus YPL153C, strain RAD53, hits give low values 0.972 | locus YPL204W, strain HRR25, hits give low values 0.958 | locus YPL209C, strain IPL1, hits give low values 0.984 | [8] 0.918 | locus YPR025C, strain CCL1, hits give low values 0.976 | locus YPR106W, strain ISR1, hits give low values 0.974 | locus YPR111W, strain DBF20, hits give low values 0.965 | strain NNK1, hits give low values 0.997 | strain TSCII, hits give low values 0.99
